Records with an inconclusive call do not appear. Active and inactive are the calls of the source. The calls were made as follows, unless noted: active = hit-call score of the fitted dose curve at least 0.9, where 1 is the maximum; inconclusive = response in the unintended direction; inactive = score below 0.9.
Key:
[1] = ATG_TGFb_CIS: Attagene CIS-FACTORIAL HepG2 Assay for human Transforming Growth Factor (TGF) (AID 2282967; active = hit-call score of the fitted dose curve at least 0.9, where 1 is the maximum; inactive = score below 0.9); conditions: HepG2 Attagene CIS TGFb reporter, mRNA transcription; actives raise or lower the signal
Procedure, shortened: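 Endogenous TGFB1-linked transcription factor activity read as reporter mRNA via RT-PCR and capillary electrophoresis, 24 h after dosing transiently transfected HepG2 cells. Gain or loss of signal fitted relative to DMSO.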

[2] = ATG_VDRE_CIS: Attagene CIS-FACTORIAL HepG2 Assay for human Vitamin D Receptor Element (VDRE) (AID 2282968; active = hit-call score of the fitted dose curve at least 0.9, where 1 is the maximum; inactive = score below 0.9); conditions: HepG2 VDRE cis-reporter transcription, actives raise or lower the signal
Procedure, shortened: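 In transiently transfected HepG2 liver cells, gain or loss of reporter mRNA after 24 h exposure is scored relative to DMSO, using fluorescence detection by capillary electrophoresis of RT-PCR products.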

[3] = target: X-box-binding protein 1 (Homo sapiens) (UniProt P17861); test: ATG_Xbp1_CIS: Attagene CIS-FACTORIAL HepG2 Assay for human X-box Binding Protein 1 (XBP1) (AID 2282972; active = hit-call score of the fitted dose curve at least 0.9, where 1 is the maximum; inactive = score below 0.9); conditions: HepG2 XBP1 cis-element reporter, Attagene multiplex; actives raise or lower the signal
Sequence of X-box-binding protein 1 (Homo sapiens) (P17861 whole entry, looked up): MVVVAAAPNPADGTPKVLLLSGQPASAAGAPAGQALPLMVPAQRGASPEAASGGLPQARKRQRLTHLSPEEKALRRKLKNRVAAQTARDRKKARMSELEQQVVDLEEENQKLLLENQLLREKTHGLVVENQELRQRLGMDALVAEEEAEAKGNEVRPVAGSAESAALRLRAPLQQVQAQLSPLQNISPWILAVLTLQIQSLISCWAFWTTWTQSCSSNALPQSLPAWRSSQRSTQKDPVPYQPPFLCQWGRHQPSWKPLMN
Procedure, shortened: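 HepG2 cells transiently transfected with cis-regulated multiple reporter transcription units; endogenous transcription factor activity measured 24 hours after chemical dosing. Reporter mRNA quantified by RT-PCR, 6-FAM primer extension, HpaI digestion and capillary electrophoresis; bidirectional fitting versus DMSO.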

[4] = ATG_GAL4_TRANS: Attagene TRANS-FACTORIAL HepG2 Assay for GAL4 (Internal Marker) (AID 2282976); conditions: HepG2 Attagene TRANS GAL4 internal marker reporter
Procedure, shortened: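 In transfected human HepG2 liver cells dosed 24 h, GAL4 reporter mRNA serves as a baseline marker. Detection by RT-PCR with fluorescent capillary electrophoresis, activity fitted upward relative to DMSO.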

[5] = target: Bile acid receptor (Homo sapiens) (UniProt Q96RI1); test: ATG_FXR_TRANS: Attagene TRANS-FACTORIAL HepG2 Assay for Farnesoid X Receptor (FXR) (AID 2282979); conditions: HepG2 Attagene TRANS FXR-GAL4 reporter transcription;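 also: hits raise reporter mRNA above DMSO so AC50 marks FXR activation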
Procedure, shortened: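 Reporter transcripts from transfected HepG2 cells were measured 24 h after dosing, using RT-PCR with capillary electrophoresis of 6-FAM-labelled fragments. The read-out reflects activity of exogenous FXR-Gal4 chimera on GAL4-UAS units, with induction relative to DMSO.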

[6] = target: Oxysterols receptor LXR-beta (Homo sapiens) (UniProt P55055); test: ATG_LXRb_TRANS: Attagene TRANS-FACTORIAL HepG2 Assay for human Liver X Receptor beta (LXRb) (AID 2282981); conditions: HepG2 Attagene TRANS GAL4-LXRb reporter, mRNA
Sequence of Oxysterols receptor LXR-beta (Homo sapiens) (P55055 whole entry, looked up, the tested form may be a part): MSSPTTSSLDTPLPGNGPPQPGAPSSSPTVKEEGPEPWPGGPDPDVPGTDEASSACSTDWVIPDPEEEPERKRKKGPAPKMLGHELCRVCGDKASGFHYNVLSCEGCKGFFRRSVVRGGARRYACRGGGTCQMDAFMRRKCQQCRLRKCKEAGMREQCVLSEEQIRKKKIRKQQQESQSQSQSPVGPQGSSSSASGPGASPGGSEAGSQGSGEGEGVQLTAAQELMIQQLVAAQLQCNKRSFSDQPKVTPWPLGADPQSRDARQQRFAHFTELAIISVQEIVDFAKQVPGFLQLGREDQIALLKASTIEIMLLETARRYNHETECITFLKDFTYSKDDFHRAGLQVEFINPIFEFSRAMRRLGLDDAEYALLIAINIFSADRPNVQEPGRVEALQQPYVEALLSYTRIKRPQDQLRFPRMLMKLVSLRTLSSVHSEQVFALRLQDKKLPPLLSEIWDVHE
Procedure, shortened: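 Cells: HepG2, transiently transfected with GAL4-UAS reporter units plus LXRb-Gal4 fusion. Treatment: 24 h. Detection: reporter mRNA by RT-PCR, 6-FAM labelling, HpaI digestion, capillary electrophoresis.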

[7] = ATG_M_06_TRANS: Attagene TRANS-FACTORIAL HepG2 Assay for M06 Transcription Factor (Internal Marker) (AID 2282983); conditions: HepG2 Attagene TRANS M06 internal marker reporter
Procedure, shortened: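 Cells: HepG2, transient multi-reporter transfection. Exposure: 24 h. Detection: RT-PCR, 6-FAM labelling, HpaI digestion (2 h, 37 °C), capillary electrophoresis. Baseline: DMSO.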

[8] = target: Nuclear receptor subfamily 4 group A member 2 (Homo sapiens) (UniProt P43354); test: ATG_NURR1_TRANS: Attagene TRANS-FACTORIAL HepG2 Assay for human Nuclear Receptor Related Protein 1 (NURR1) (AID 2282985); conditions: HepG2 Attagene TRANS reporter, mRNA readout
Sequence of Nuclear receptor subfamily 4 group A member 2 (Homo sapiens) (P43354 whole entry, looked up): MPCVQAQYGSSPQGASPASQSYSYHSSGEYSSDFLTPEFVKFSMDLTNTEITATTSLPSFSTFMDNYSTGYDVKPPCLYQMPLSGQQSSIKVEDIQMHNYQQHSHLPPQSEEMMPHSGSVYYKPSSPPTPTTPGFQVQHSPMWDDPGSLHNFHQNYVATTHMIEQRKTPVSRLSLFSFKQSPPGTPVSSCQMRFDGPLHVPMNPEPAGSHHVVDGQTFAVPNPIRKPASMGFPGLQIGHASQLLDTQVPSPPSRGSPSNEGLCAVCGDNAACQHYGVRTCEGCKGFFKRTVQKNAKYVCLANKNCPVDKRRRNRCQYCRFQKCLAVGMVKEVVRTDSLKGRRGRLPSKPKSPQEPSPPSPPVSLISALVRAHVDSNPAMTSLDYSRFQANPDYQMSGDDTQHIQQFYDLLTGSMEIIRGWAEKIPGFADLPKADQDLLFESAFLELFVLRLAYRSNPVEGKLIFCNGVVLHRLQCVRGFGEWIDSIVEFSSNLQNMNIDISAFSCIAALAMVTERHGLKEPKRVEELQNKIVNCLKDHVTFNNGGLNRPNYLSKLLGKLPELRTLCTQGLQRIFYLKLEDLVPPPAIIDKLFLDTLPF
Procedure, shortened: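 Cells: HepG2, transiently transfected. Exposure: 24 h. Detection: fluorescence of labelled RT-PCR products separated by capillary electrophoresis; upward fit versus DMSO.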

[9] = target: Transcriptional activator Myb (Homo sapiens) (UniProt P10242); test: ATG_Myb_CIS: Attagene CIS-FACTORIAL HepG2 Assay for human Myeloblastosis (Myb) Proto-Oncogene Transcription Factor (AID 2282986; active = hit-call score of the fitted dose curve at least 0.9, where 1 is the maximum; inactive = score below 0.9); conditions: HepG2 Attagene CIS-FACTORIAL Myb reporter transcription; actives raise or lower the signal
Sequence of Transcriptional activator Myb (Homo sapiens) (P10242 whole entry, looked up): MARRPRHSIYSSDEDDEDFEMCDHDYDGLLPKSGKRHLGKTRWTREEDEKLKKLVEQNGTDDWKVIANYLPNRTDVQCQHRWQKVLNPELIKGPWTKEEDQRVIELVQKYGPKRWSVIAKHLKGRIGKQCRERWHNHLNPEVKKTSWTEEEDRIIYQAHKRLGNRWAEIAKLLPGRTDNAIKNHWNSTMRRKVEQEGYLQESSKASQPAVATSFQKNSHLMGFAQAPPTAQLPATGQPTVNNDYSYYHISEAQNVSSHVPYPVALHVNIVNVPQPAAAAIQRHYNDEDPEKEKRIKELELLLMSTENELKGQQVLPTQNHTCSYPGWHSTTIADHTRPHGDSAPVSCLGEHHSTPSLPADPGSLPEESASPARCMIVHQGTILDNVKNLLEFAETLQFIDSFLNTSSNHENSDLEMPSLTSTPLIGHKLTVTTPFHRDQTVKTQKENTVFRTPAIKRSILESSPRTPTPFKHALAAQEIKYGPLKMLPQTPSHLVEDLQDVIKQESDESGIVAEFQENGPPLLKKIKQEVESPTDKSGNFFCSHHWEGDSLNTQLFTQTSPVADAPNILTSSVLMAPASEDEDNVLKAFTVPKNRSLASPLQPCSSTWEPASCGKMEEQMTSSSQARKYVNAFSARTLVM
Procedure, shortened: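 Reporter mRNA is quantified by RT-PCR and capillary electrophoresis 24 h after dosing HepG2 cells transfected with cis-regulated reporter units, which track endogenous transcription factor activity. Gain and loss of signal are fitted versus DMSO baseline.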

[10] = target: Nuclear respiratory factor 1 (Homo sapiens) (UniProt Q16656); test: ATG_NRF1_CIS: Attagene CIS-FACTORIAL HepG2 Assay for human Nuclear Respiratory Factor 1 (NRF1) Orphan Gene (AID 2282987; active = hit-call score of the fitted dose curve at least 0.9, where 1 is the maximum; inactive = score below 0.9); conditions: HepG2 NRF1 cis-element reporter, Attagene multiplex; actives raise or lower the signal
Sequence of Nuclear respiratory factor 1 (Homo sapiens) (Q16656 whole entry, looked up): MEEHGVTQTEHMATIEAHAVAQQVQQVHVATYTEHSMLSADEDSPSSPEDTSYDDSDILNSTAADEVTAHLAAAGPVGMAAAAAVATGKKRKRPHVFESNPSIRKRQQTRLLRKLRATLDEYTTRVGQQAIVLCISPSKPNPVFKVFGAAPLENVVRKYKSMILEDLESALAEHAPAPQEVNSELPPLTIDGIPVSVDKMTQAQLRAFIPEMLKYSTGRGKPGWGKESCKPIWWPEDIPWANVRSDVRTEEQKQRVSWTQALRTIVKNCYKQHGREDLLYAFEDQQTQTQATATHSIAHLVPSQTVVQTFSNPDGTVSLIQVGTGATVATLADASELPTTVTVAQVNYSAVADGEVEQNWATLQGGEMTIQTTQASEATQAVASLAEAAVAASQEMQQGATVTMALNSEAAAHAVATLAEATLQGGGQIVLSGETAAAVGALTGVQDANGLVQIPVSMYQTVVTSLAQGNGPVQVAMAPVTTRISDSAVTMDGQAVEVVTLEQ
Procedure, shortened: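 Endogenous NRF1-driven reporter transcription in transfected HepG2 cells after 24 h treatment. Readout: RT-PCR products, 6-FAM labelled and resolved by capillary electrophoresis; changes fitted both directions relative to DMSO.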

[11] = target: Nuclear receptor subfamily 1 group I member 3 (Homo sapiens) (UniProt Q14994); test: ATG_CAR_TRANS: Attagene TRANS-FACTORIAL HepG2 Assay for human Constitutive Androstane Receptor (CAR) (AID 2282969); conditions: HepG2 Attagene TRANS-FACTORIAL CAR reporter;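 also: activators raise reporter mRNA above DMSO so AC50 marks induction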
Sequence of Nuclear receptor subfamily 1 group I member 3 (Homo sapiens) (Q14994 whole entry, looked up, the tested form may be a part): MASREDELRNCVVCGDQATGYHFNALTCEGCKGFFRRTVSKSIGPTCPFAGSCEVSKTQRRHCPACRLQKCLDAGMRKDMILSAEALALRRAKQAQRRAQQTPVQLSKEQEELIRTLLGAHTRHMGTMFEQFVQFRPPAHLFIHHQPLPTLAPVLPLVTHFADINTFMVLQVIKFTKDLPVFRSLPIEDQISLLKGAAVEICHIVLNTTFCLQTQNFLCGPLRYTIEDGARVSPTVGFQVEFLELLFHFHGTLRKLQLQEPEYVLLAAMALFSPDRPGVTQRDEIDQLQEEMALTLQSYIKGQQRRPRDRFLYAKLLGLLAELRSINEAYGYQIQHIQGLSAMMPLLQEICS
Procedure, shortened: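 Readout is reporter mRNA induction, quantified by fluorescent primer extension and capillary electrophoresis after RT-PCR. Cells were HepG2 transiently carrying chimeric NR-Gal4 constructs with GAL4-UAS reporters, treated for 24 h; activity scored upward from DMSO.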

[12] = ATG_M_19_TRANS: Attagene TRANS-FACTORIAL HepG2 Assay for M19 Transcription Factor (Internal Marker) (AID 2282974); conditions: HepG2 Attagene TRANS-FACTORIAL M19 internal marker reporter
Procedure, shortened: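 Background-control readout: after 24 h chemical exposure of transfected HepG2 carrying GAL4-driven reporter units, RNA was reverse-transcribed, amplified, fluorescently labeled and sized by capillary electrophoresis; gain-of-signal fit against DMSO.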

[13] = target: Glucocorticoid receptor (Homo sapiens) (UniProt P04150); test: ATG_GR_TRANS: Attagene TRANS-FACTORIAL HepG2 Assay for human Glucocorticoid Receptor (GR) (AID 2282978); conditions: HepG2 Attagene TRANS GR reporter, mRNA transcription;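 also: activators score as hits since higher reporter transcript over DMSO is fitted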
Sequence of Glucocorticoid receptor (Homo sapiens) (P04150 whole entry, looked up, the tested form may be a part): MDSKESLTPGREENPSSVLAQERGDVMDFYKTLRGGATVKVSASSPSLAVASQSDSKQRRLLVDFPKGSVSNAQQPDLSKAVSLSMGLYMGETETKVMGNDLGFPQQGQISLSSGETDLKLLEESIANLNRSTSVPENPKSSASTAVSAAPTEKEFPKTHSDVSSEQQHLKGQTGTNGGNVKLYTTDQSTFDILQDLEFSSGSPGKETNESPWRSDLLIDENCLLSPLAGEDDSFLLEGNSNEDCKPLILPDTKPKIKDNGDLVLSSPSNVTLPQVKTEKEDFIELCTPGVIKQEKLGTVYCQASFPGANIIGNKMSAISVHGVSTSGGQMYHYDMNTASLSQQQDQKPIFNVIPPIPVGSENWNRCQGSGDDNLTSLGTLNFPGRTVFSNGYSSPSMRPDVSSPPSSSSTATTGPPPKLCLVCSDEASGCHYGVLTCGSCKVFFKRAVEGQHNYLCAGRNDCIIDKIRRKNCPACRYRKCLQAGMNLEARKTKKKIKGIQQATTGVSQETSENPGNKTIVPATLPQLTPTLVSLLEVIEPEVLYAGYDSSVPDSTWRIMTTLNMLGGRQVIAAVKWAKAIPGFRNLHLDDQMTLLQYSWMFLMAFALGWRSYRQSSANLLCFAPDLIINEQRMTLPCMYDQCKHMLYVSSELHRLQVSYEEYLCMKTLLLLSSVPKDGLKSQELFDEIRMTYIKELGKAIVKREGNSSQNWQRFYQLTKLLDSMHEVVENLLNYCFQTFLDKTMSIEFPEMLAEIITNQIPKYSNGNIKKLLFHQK
Procedure, shortened: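 Readout is reporter transcript from a chimeric GR-Gal4 acting on GAL4-UAS in transfected human HepG2 liver cells after 24 h exposure, quantified by RT-PCR and capillary electrophoresis. Activation fitted upward against DMSO.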

[14] = target: Oxysterols receptor LXR-alpha (Homo sapiens) (UniProt Q13133); test: ATG_LXRa_TRANS: Attagene TRANS-FACTORIAL HepG2 Assay for human Liver X Receptor alpha (LXRa) (AID 2282980); conditions: HepG2 Attagene TRANS reporter, LXRa transactivation
Sequence of Oxysterols receptor LXR-alpha (Homo sapiens) (Q13133 whole entry, looked up, the tested form may be a part): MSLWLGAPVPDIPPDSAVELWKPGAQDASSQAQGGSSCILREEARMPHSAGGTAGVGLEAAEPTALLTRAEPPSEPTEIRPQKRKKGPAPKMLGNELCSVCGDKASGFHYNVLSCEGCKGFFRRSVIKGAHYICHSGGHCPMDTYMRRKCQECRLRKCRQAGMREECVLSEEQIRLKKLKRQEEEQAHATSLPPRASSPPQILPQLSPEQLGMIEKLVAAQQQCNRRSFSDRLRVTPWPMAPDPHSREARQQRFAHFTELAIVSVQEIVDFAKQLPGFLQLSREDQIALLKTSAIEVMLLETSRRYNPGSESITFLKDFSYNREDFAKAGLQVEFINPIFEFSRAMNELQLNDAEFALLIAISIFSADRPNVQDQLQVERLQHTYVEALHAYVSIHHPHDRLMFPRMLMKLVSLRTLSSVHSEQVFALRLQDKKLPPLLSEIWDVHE
Procedure, shortened: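 Chemical-induced reporter mRNA measured by RT-PCR with fluorescent labelling and capillary electrophoresis after 24 h dosing of transiently transfected HepG2 cells expressing exogenous NR-Gal4 chimeras; increases scored against DMSO baseline.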

[15] = target: Estrogen receptor (Homo sapiens) (UniProt P03372); test: ATG_ERa_TRANS: Attagene TRANS-FACTORIAL HepG2 Assay for human Estrogen Receptor alpha (ERa) (AID 2282970); conditions: HepG2 Attagene TRANS ERa GAL4 reporter, mRNA
Sequence of Estrogen receptor (Homo sapiens) (P03372 whole entry, looked up, the tested form may be a part): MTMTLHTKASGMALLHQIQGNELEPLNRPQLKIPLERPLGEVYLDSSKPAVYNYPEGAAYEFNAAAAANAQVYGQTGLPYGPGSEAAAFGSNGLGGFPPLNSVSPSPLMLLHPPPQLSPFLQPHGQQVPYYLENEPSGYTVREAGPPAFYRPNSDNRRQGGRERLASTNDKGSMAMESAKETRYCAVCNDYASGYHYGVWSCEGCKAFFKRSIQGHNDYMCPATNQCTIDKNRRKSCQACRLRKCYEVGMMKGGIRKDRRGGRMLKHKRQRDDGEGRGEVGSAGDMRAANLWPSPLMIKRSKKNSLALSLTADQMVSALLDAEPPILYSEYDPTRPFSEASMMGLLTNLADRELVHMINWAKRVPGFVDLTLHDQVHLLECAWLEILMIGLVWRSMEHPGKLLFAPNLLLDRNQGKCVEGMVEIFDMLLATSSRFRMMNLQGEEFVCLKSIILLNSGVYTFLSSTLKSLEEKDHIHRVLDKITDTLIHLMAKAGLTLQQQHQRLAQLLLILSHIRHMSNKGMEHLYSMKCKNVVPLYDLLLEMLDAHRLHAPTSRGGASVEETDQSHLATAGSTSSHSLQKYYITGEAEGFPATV
Procedure, shortened: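 Cells: HepG2, transiently transfected. Construct: GAL4-UAS reporter units regulated by exogenous NR-Gal4 chimeras. Time: 24 h. Detection: reporter mRNA by RT-PCR, capillary electrophoresis, fluorescence. Baseline: DMSO, upward fitting.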

[16] = target: Hepatocyte nuclear factor 4-alpha (Homo sapiens) (UniProt P41235); test: ATG_HNF4a_TRANS: Attagene TRANS-FACTORIAL HepG2 Assay for human Hepatocyte Nuclear Factor 4 alpha (HNF4a) (AID 2282982); conditions: HepG2 HNF4a transactivation reporter, mRNA readout
Procedure, shortened: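 Transfected HepG2 reporter cells are dosed for 24 h; reporter RNA is reverse-transcribed, amplified, fluorescently labelled and HpaI-digested before CE sizing. Positive-direction fit against DMSO.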

[17] = ATG_M_32_TRANS: Attagene TRANS-FACTORIAL HepG2 Assay for M32 Transcription Factor (Internal Marker) (AID 2282984); conditions: HepG2 Attagene TRANS M32 internal marker reporter;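 also: transcript level of a background control reporter unit measured by RT-PCR and capillary electrophoresis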
Procedure, shortened: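 Using transiently transfected HepG2 cells exposed to test chemicals for 24 h, reporter transcripts are converted to labelled cDNA fragments and quantified by capillary electrophoresis. DMSO defines the activity baseline.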

[18] = target: Androgen receptor (Homo sapiens) (UniProt P10275); test: ATG_AR_TRANS: Attagene TRANS-FACTORIAL HepG2 Assay for human Androgen Receptor (AR) (AID 2282973); conditions: HepG2 Attagene TRANS-FACTORIAL AR reporter transcription
Procedure, shortened: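 Transcriptional activity of an exogenous AR–Gal4 fusion read as GAL4-UAS reporter transcript levels in transfected human HepG2 cells after 24 h dosing. Detection via RT-PCR, 6-FAM labelling, HpaI digest and capillary electrophoresis; increase over DMSO baseline.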

Measured: AC50

ClC1(Cl)C2(Cl)C3(Cl)C4(Cl)C(Cl)(Cl)C5(Cl)C3(Cl)C1(Cl)C5(Cl)C24Cl (stereo not drawn)
inactive: [1] | [2] | [3] | [4] | [5] | [6] | [7] | [8] | [9] | [10]

O=C1CCCN1
not listed: [2] | [6] | [8] | [15] | [16] | [17] | [18]
inactive: all other assays above

O=S(=O)(c1ccc(Cl)cc1)c1ccc(Cl)cc1
not listed: [2] | [5] | [8] | [12] | [16] | [17] | [18]
inactive: all other assays above

CCCCC(CC)CO[N+](=O)[O-] (stereo not drawn)
inactive: [1] | [3] | [13] | [16] | [7] | [17] | [8] | [9] | [10]
active: [2] 143 µM

COC(=O)c1sccc1S(=O)(=O)NC(=O)Nc1nc(C)nc(OC)n1
not listed: [2] | [4] | [5] | [7] | [16] | [17] | [18]
inactive: all other assays above

Cc1ccccc1C(=O)Nc1cccc(OC(C)C)c1
not listed: [2] | [4] | [5] | [7] | [8] | [11] | [15]
inactive: all other assays above

CC(C)(C)c1cc(O)ccc1O
inactive: [1] | [13] | [7] | [17] | [10]
active: [15] 33.6 µM | [3] 109 µM

CC(C)(c1ccc(OCC2CO2)cc1)c1ccc(OCC2CO2)cc1 (stereo not drawn)
active: [3] 24.4 µM
inactive: [1] | [12] | [4] | [13] | [6] | [17] | [8] | [9] | [10]

CCC(=O)C(CC(C)N(C)C)(c1ccccc1)c1ccccc1 (stereo not drawn)
not listed: [2] | [4] | [7] | [8] | [11] | [16]
inactive: all other assays above

Source: PubChem BioAssay (EPA / NIEHS)
